Out of some 310,000 compounds screened, about 11,000 (3.5%) were called active. Another 4% or so got no clear call; they are omitted. Calls come from the whole dose curve; as a rule, active = well fitted inhibition curve with a large enough effect; inconclusive = small, poorly fitted or top-dose-only effect, or another doubt; inactive = no such curve, though single readings can be large or run the other way. This excerpt belongs to a sample that is enriched for actives.
The compounds below were run against 4'-phosphopantetheinyl transferase ffp (Bacillus subtilis) (UniProt Q9F4F7) (assay: qHTS Assay for Inhibitors of Bacillus subtilis Sfp phosphopantetheinyl transferase (PPTase)). Conditions: Biochemical Sfp PPTase activity.
How it was run: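 With Hepes-Na pH 7.6 buffer containing 10 mM MgCl2, Sfp (15 nM) modified BHQ-2-YbbR (12.5 uM) using rhodamine-CoA (5 uM). Two reads 30 minutes apart at 525/598 nm yielded each well's rate.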
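Note: the enzyme is Sfp with the accession as filed and its product quenches rhodamine fluorescence.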
Potency is the fitted concentration of half-maximal effect.
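Throughout, for Largest response in the series, negative = inhibition: 0% = enzyme reaction without inhibitor and -100% = no enzyme wells.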

Largest response in the series, negative = inhibition, inactive:
COc1ccc(CCn2c(=N)c(C(=O)NCc3ccco3)cc3c(=O)n4cccc(C)c4nc32)cc1 -13.5%, CCCCC/C=C\C[C@H](O)/C=C/C=C/C=C/[C@@H](O)CCCC(=O)O 6.53%, C[N+](C)(C)CCNC(=O)c1cc[n+](Cc2ccccc2)c(/C=N/O)c1 3.04%, O=C(Nc1cc2ccccc2oc1=O)C1CCCCC1 26.6%, CCOC(=O)[C@]1(C(/C=C/c2ccco2)NC(=O)OC)CCCC1=O (stereo not given in full) -6.29%, Cc1ccccc1CNC(=O)CCC(=O)N1Cc2ccccc2Oc2ncccc21 19%, O=C(CN(C(=O)c1csnn1)c1cccc(Cl)c1)NC1CCCC1 5.89%, COc1ccc([N+](=O)[O-])cc1NCC(=O)c1ccc(C)cc1 -11.6%, O=C(c1ccc(Cn2cc([N+](=O)[O-])cn2)o1)N1CCCC1 5.1%, CCOC(=O)CSc1nccc(N(C)C)c1C#N -4.04%, Cc1ccccc1Cn1c(=O)[nH]c2ccccc21 -2.4%, C=C(Cl)COC(=O)C1C2C=CC(C2)C1C(=O)O (stereo not given) -7.02%, COc1ccc(C(=O)n2nc(C)c(Br)c2C)cc1OC 16.8%, Cc1cccc(N2C(=O)CC(SC(N)=Nc3ccccc3)C2=O)c1 (stereo not given) 10.8%, CC(C)(C)OC(=O)N1CCC(C(=O)NNC(=O)c2ccc(Cl)cc2Cl)CC1 5.93%, O=C1c2ccccc2C(=O)N1c1cccc2ccccc12 4.99%, O=C(Oc1ccc(F)cc1)N1CCOCC1 11.2%, O=C1N/C(=C/c2cccn2-c2ccccc2)C(=O)N1c1cccc(Cl)c1 12.7%, COc1ccccc1N1CCN(/N=C/c2ccc(O)cc2O)CC1 -7.55%, O=C(O)COc1nsnc1N1CCOCC1 18.9%, CN(Cc1ccco1)c1cc(-c2ccccc2C(F)(F)F)ncn1 -8.82%, COc1cccc([C@@H]2Oc3ccc(Br)cc3C(=O)[C@H]2OC(=O)NCCc2ccc(OC)c(OC)c2)c1 -29.3%, CCn1c(CC(=O)Nc2ccccc2C)nnc1SCC(=O)NC1=NCCS1 7.23%, Cc1ccc(NC(=O)c2csc3c2CCCC3)cc1 -32.4%, Nc1c(Cl)cc(-c2csc(N3CCCC3c3nc4cc(Cl)c(Cl)cc4n3CCOCCO)n2)cc1Cl (stereo not given) -23.5%, COc1ccc(C(=O)/C=C/c2cccnc2)c(OC)c1 9.73%, COC(=O)c1cccc(N2C(=O)C3C4C=CC(CC4)C3C2=O)c1 (stereo not given) 11.5%, COc1cc(C(=O)NCc2ccncc2)cc(Br)c1OCc1ccccc1 4.37%, Cc1nc2cnc(N3CCNCC3)nc2n(CCc2ccccc2)c1=O -8.2%, CCC(c1nnnn1Cc1ccccc1)N(Cc1cc2cc(OC)ccc2[nH]c1=O)CC1CCCO1 (stereo not given) -86%, COc1ccccc1C(=O)NNC(=O)CCN1C(=O)/C(=C\c2ccccc2)SC1=S -10.5%, O=S(=O)(Nc1ccc2cn[nH]c2c1)c1ccccc1 14.6%, Cc1cccc(N2CCN(C(=O)c3cccc(N4C(=O)C5C6C=CC(C6)C5C4=O)c3)CC2)c1C (stereo not given) 14.6%, Cc1c(C(=O)NCCN(C)C)oc2ccc(S(=O)(=O)N3CCCC3)cc12 18.9%, COCn1c(C(O)c2ccccc2)cc2ccccc21 (stereo not given) 9.58%, Cc1ccc(F)c(NC(=O)CCOc2ccccc2C)c1 -1.65%, CC(C)(C)c1cc[n+](-c2[nH]c(=O)sc2/C=N/N=C(\[O-])c2ccccc2)cc1 -4.09%, O=C(CN(Cc1ccc(Br)cc1)S(=O)(=O)c1ccccc1)NCc1ccncc1 -4.2%, Cc1occc1C(=O)NC1CCCN(Cc2ccc(CC(C)C)cc2)C1 (stereo not given) 10%, CCOC(=O)C1=C(C)NC(=O)N(C(C)=O)C1c1ccc(Cl)cc1 (stereo not given) 19%, COc1ccc(-c2cc(C(=O)N(C)Cc3ccccc3)c3ccccc3n2)cc1 -16.8%, O=Cc1cn(-c2ccccc2)nc1-c1ccccn1 19.4%, Cc1ccc(C(=O)NCCc2nnc(SCC(=O)Nc3cccc(C(=O)O)c3)n2C)cc1 10.4%, COc1ccccc1NC(=O)C(C)OC(=O)CC1CCCC1 (stereo not given) 16.2%, CCOc1cc(/C=N/NC(=O)c2cc(-c3ccccc3)nc3ccccc23)ccc1O 10.1%, Cc1ccc(-c2nc3ccccc3[nH]c2=O)cc1 9.46%, O=C(NC1CCCCCCC1)c1cccs1 -20.5%, O=C(COC(=O)Cc1ccc(F)cc1)Nc1cc(S(=O)(=O)N2CCOCC2)ccc1N1CCCC1 11.4%, Cc1ccc(-c2nn(-c3cccc(F)c3)cc2CNCCc2ccncc2)o1 -5%, Cc1c(NC(=O)c2cc(-c3ccc(Br)cc3)on2)c(=O)n(-c2ccccc2)n1C 2.71%, Cn1c(N)c(C(=O)COC(=O)c2cc(C(F)(F)F)nc3c(C(F)(F)F)cccc23)c(=O)n(C)c1=O 13.8%, COc1ccc(Cl)cc1S(=O)(=O)N1CCN(CC(=O)C(C)(C)C)CC1 7.95%, Cc1ccc(OCC(=O)Nc2ccc(NC(=O)c3cccs3)cc2)c(C)c1 29.1%, Cc1cc(N2CCN(S(=O)(=O)c3ccc(C)c(C)c3)CC2)c2ccccc2n1 -20.8%, COc1cc(C2C3=C(CCCC3=O)OC3=C2C(=O)CCC3)ccc1OCC(=O)Nc1ccccc1 -3.15%, COc1cc(OC)cc(-c2nc3nc(C)c(CCC(=O)NCc4ccco4)c(C)n3n2)c1 8.97%, CCOc1ccccc1NS(=O)(=O)c1c[nH]c(C(=O)OC)c1 4.59%, CCC(CC)C(=O)Nc1c2c(nn1-c1ccc(C)cc1)CS(=O)(=O)C2 4.15%, CCN(CC)C(=O)COc1coc(CN2CCN(Cc3ccccc3)CC2)cc1=O 12.6%, COc1ccccc1C(=O)Nn1cnnc1 6.61%, CNc1nc(-c2ccccc2)cc(-c2ccccc2)n1 -1.57%, COCCn1c(N)c(NCc2ccccc2)c(=O)[nH]c1=O -5.84%, COc1cc(CNC2CCCC2)c(Br)cc1OCc1ccccc1 9.9%, O=C(NC1CCCC1)c1cc(-c2ccccc2)on1 11.2%, Cc1nc2c(-c3ccc(F)cc3)c(C)nn2c(C)c1CCC(=O)NCc1ccco1 -2.36%, NC(=O)c1c(NC(=O)c2ccccc2)sc2c1CCCC2 4.07%, CCOC(=O)c1c(C)nc(-c2ccccc2)nc1NC(=O)C(C)C -3.48%, Cc1ccc(-n2c(SCC(=O)NCCC3=CCCCC3)nc3n[nH]c(C)c3c2=N)cc1Cl 14.5%, NS(=O)(=O)c1ccc(CCNC(=O)CNC(=O)Cc2ccccc2)cc1 -3.07%, Cc1cccnc1NC(=O)CSc1nnc(COc2ccc(C(C)C)cc2)n1C -2.86%, O=C(O)CN1c2cccc3cccc(c23)S1(=O)=O -16.8%, CC(=O)NC(Cc1c[nH]c2ccccc12)C(=O)O (stereo not given) 23%, COc1cccc(NC(=O)C/C(C)=N/NC(=O)C2CCCCC2)c1 9.15%, Cc1ccccc1C(=O)N1CCN(c2ccc(NC(=O)c3cccs3)cc2)CC1 13.1%

Potency, active:
COc1ccccc1C(=O)N/C(=C/c1ccco1)C(=O)Nc1ccc(C(=O)O)cc1 50.1 µM, Cc1ccc(-c2ccc(/C=C(\C#N)C(N)=S)o2)c([N+](=O)[O-])c1 35.5 µM, COc1ccc(CS(=O)/C(Cl)=C(/Cl)C(=O)Nc2ccc(OC)nc2)cc1 (stereo not given) 14.1 µM, O=c1cc(CO)oc(C(Nc2cccc([N+](=O)[O-])c2)c2ccccn2)c1O (stereo not given) 20 µM, CC(C)Sc1nnc([C@H](Cc2ccccc2)NC(=O)OC(C)(C)C)o1 50.1 µM, CCN(CC)S(=O)(=O)c1cccc(-c2n[nH]c(=S)n2/N=C/c2ccc(C(=O)OC)cc2)c1 50.1 µM, CCOC(=O)C(Sc1ncc(C#N)c(N)n1)C(C)C (stereo not given) 56.2 µM, C/C(CC1CC(C)(C)OC1=O)=N/Nc1nc(-c2ccccc2)cs1 (stereo not given) 50.1 µM, O=C(CSc1nc2ccccc2o1)N/N=C/c1ccccc1C(=O)O 44.7 µM, Cc1sc(NC(=O)C2C3CCC(O3)C2C(=O)O)c(C(=O)OC(C)C)c1-c1ccc(Cl)cc1 (stereo not given) 56.2 µM, CC(C)(C)NC(=O)COc1ccc(CNc2ccc3[nH]c(=O)[nH]c3c2)cc1 56.2 µM, Cc1ccc(-c2ccc(/C=N/NC(=O)CN3CCOCC3)o2)cc1[N+](=O)[O-] 50.1 µM, O=C(NCc1ccco1)c1cccn2c(=O)c3c4c(sc3nc12)CCCC4 44.7 µM, CCn1c(-c2ccncc2)n[nH]c1=S 39.8 µM, CSc1nc(C)cc(SC(C(C)=O)C(=O)Nc2ccccc2)n1 (stereo not given) 50.1 µM, O=C(O)CC/C(=C\c1cc2c(cc1Br)OCO2)c1nc2ccccc2s1 50.1 µM, Cc1ccn(C(CC(=O)c2ccc(Br)cc2)C(=O)O)n1 (stereo not given) 22.4 µM, CCn1c2ccccc2c2cc(NC(=O)Nc3ccc([N+](=O)[O-])cc3C)ccc21 56.2 µM, CCOc1ccc2nc(C(=O)N3CCCC(C)C3)sc2c1 (stereo not given) 25.1 µM, CC(C)c1ccc(N2CCN(C(=O)c3ccccc3NC(=O)/C=C(\C(=O)O)c3ccccc3)CC2)cc1 56.2 µM, Fc1ccc(/C=N/n2c(COc3ccccc3)n[nH]c2=S)cc1 56.2 µM

From PubChem BioAssay AID1490 (National Center for Advancing Translational Sciences (NCATS), 2009)
